# Results taken from PubChem BioAssay (NCI).
# About 79,000 compounds went through this panel and 15% of them were active in at least one assay; those are over-represented in the sample as a whole. A number with no mark means an inactive call. Active and inactive are the calls of the source. Cut-off read from the data, not from the text of the source: active = growth inhibition above about 70%; inactive = the rest.
# What was measured:
# [1] = NCI Yeast Anticancer Drug Screen. Data for the rad50 strain (AID 155);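 note: 0% = growth of vehicle-only cultures of the same strain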; details: S. cerevisiae rad50 strain growth inhibition, hits give high values
# In short: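 A DNA repair-deficient yeast mutant serves as the test organism; compound-induced growth inhibition is calculated against vehicle-treated cells.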
# [2] = NCI Yeast Anticancer Drug Screen. Data for the mec2-1 strain (AID 157); details: S. cerevisiae mec2-1 strain, hits give high values
# In short: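 mec2-1 yeast strain, carrying an alteration in DNA damage repair or cell cycle control, was exposed to compounds; growth inhibition was measured relative to vehicle-treated controls.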
# [3] = NCI Yeast Anticancer Drug Screen. Data for the sgs1 mgt1 strain (AID 161);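 note: 0% = growth of cultures given vehicle only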; details: S. cerevisiae sgs1 mgt1 strain, hits give high values
# In short: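 Yeast cells carrying a defined DNA-repair defect were exposed to test compounds. Growth inhibition was measured relative to vehicle-treated controls.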
# [4] = NCI Yeast Anticancer Drug Screen. Data for the cln2 rad14 strain (AID 165);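 note: 0% = growth equal to vehicle treated cultures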; details: S. cerevisiae cln2 rad14 strain, hits give high values
# In short: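 Yeast carrying cln2 and rad14 alterations (cell cycle control and DNA damage repair) were exposed to compounds. Growth inhibition was measured against vehicle-treated controls.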
# [5] = NCI Yeast Anticancer Drug Screen. Data for the bub3 strain (AID 167); details: S. cerevisiae bub3 mutant strain, hits give high values
# In short: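 Inhibition values come from growth of compound-treated mutant yeast normalised to vehicle-treated controls.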
# [6] = NCI Yeast Anticancer Drug Screen. Data for the mlh1 rad18 strain (AID 175); details: S. cerevisiae mlh1 rad18 strain growth inhibition, hits give high values
# In short: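 Growth inhibition of the yeast strain was measured after compound exposure and expressed relative to vehicle-treated controls. The strain carries defined defects in DNA damage repair.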
# [7] = at 5.0 µM (retest, dose inferred, filed as 0.5)
# [8] = at 50.0 µM (retest, dose inferred, filed as 5.0)
SMILES,"growth inhibition [1, 7]","growth inhibition [1, 8]",growth inhibition ([1]; at 50.0 µM),"growth inhibition [2, 7]","growth inhibition [2, 8]",growth inhibition ([2]; at 50.0 µM),"growth inhibition [3, 7]","growth inhibition [3, 8]",growth inhibition ([3]; at 50.0 µM),"growth inhibition [4, 7] [%]","growth inhibition [4, 8]",growth inhibition ([4]; at 50.0 µM),"growth inhibition [5, 7]","growth inhibition [5, 8]",growth inhibition ([5]; at 50.0 µM),"growth inhibition [6, 7]","growth inhibition [6, 8]",growth inhibition ([6]; at 50.0 µM)
NNc1cc(C(F)(F)F)nc2ccccc12,-133%,-80%,35.5%,-48%,-46%,3.1%,-53%,-48%,-21.1%,-56,-88%,34.1%,-65%,-75%,1.45%,-108%,-95%,64.8%
CC1(C)[C@@H]2CC[C@]1(C)[C@@H](OC(=O)CSC#N)C2,92% (active),99% (active),99.4% (active),74% (active),100% (active),99.6% (active),98% (active),100% (active),99.3% (active),24,99% (active),98.8% (active),95% (active),100% (active),99.6% (active),75% (active),99% (active),99.2% (active)
COc1cc(C=O)c(Cl)cc1O,2%,21%,55%,1%,43%,67%,1%,47%,90% (active),-4,25%,60.2%,-2%,14%,44.5%,2%,34%,77.8% (active)
CCCC(C)(O)C(C)CC (configuration not stated),2%,5%,19.1%,0%,-1%,9.3%,-1%,0%,-0.85%,-3,-8%,-6.9%,-3%,8%,2.45%,-2%,0%,7.7%
O=C1CCSC(=S)N1c1ccccc1C(F)(F)F,7%,99% (active),99.1% (active),4%,99% (active),99.5% (active),9%,99% (active),99.5% (active),7,98% (active),98.6% (active),0%,99% (active),99.2% (active),1%,99% (active),99.3% (active)
NNc1ccccc1[N+](=O)[O-],8%,80% (active),89% (active),8%,84% (active),89.2% (active),-2%,62%,84.6% (active),24,82% (active),77.2% (active),6%,98% (active),88.5% (active),-11%,96% (active),83.3% (active)
COc1ccc(CN2C(=O)C(Cl)=C(Cl)C2=O)c(OC)c1,-1%,50%,99.5% (active),4%,59%,99.7% (active),-2%,73% (active),99.6% (active),-4,27%,99% (active),-2%,68%,99.5% (active),-2%,44%,99.5% (active)
CCCCCCCCCC[N+](C)(C)CCC[N+](C)(C)CCCCCCCCCC,42%,93% (active),89.5% (active),20%,88% (active),91.2% (active),37%,98% (active),88.3% (active),32,88% (active),78.2% (active),31%,95% (active),62.6%,31%,89% (active),61.8%
C[C@]12CC[C@H]3[C@@H](CCC4=CC(=O)CC[C@@]43C)[C@@H]1CC[C@@H]2C(=O)C=O,19%,42%,67.2%,6%,36%,52.6%,16%,61%,71% (active),5,21%,39%,1%,17%,41.2%,27%,74% (active),56.2%
